tim23-1 inh: inhibits growth of tim23-1 mutant yeast; 330,000 compounds, 1.3% hits; S. cerevisiae tim23-1 growth, BacTiter-Glo luminescence, 24 h; inhibition, % at 20 µM;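 active = growth inhibition of the mutant yeast at or above 50%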;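 note: temperature-sensitive mutant grown at 25 °C; plate controls were DMSO-treated mutant yeast for no effect and medium wells lacking yeast for full effect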
Mdm2 MdmX PPI: disrupts the human Mdm2-MdmX interaction | inhibition, % at 8 µM | AID 485346 | 330,000 compounds, 3% hits | SaOS-2 split-luciferase Mdm2/MdmX complementation, luminescence;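 active = inhibition of at least 50% at 8 µM in the primary screen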
tim10-1 inh: inhibits growth of tim10-1 mutant yeast | S. cerevisiae tim10-1 ts strain growth, BacTiter-Glo, 24 h | inhibition, % at 20 µM | 330,000 compounds, 2.2% hits | AID 463190;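 active = inhibition of at least 40%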;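 note: mutant grown at 25 °C; 0% = DMSO wells with yeast and 100% = wells holding no yeast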
MPTP block: permeability transition pore inhibition; inhibition, % at 10 µM; 360,000 compounds, 1.4% hits; isolated mouse mitochondria, Ca2+ swelling absorbance, 30 min;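 active = inhibition of 50% or more, scaled per plate between neutral and stimulator controls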;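 note: 0% = DMSO wells given calcium and 100% = 1 mM EGTA wells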
TIM10 inh: inhibits growth of TIM10 yeast strain; 330,000 compounds, 1.4% hits; inhibition, % at 10 µM; S. cerevisiae TIM10 strain growth, BacTiter-Glo luminescence, 24 h;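 active = inhibition of 40% or more at the single tested concentration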;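 note: wild-type TIM10 isogenic control strain grown at permissive 25 °C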
Mdm2-MdmX conf: confirmation of human Mdm2/MdmX interaction inhibitors; shares compounds with Mdm2 MdmX PPI; Mdm2-MdmX binding, luminescent assay; inhibition, % at 8 µM; 10,000 compounds, 55% hits; AID 489028; in the data active = inhibition above about 40%
Full FLuc ctr: inhibits full-length luciferase, flagging false Mdm2/MdmX hits; 6,200 compounds, 77% hits; shares compounds with Mdm2 MdmX PPI; inhibition, % at 8 µM; SaOS-2 full-length luciferase counterscreen, luminescence;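 active = mean inhibition at 8 µM reaching about 37%, which flags the compound as non-specific, limit read from the data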;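 note: p53-null SaOS-2 cells with luciferase driven by a doxycycline-inducible promoter; compound on cells about two nights before reading with doxycycline added after day one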
An asterisk follows results filed as active; · = not tested or not shown. Hits are enriched below; roughly 6.3% of the tested compounds scored in any of these assays.

SMILES	tim23-1 inh	Mdm2 MdmX PPI	tim10-1 inh	MPTP block	TIM10 inh	Mdm2-MdmX conf	Full FLuc ctr
Cc1ccccc1NC(=S)c1nc2ccccc2[nH]1	·	·	·	-2.2	·	·	·
N#CCSc1ccccc1NC(=O)COC(=O)C1CCN(C(=O)c2ccc(Cl)cc2)CC1	·	·	·	1.0	·	·	·
C/C(=N\Nc1nc2ccccc2[nH]1)c1ccc([N+](=O)[O-])cc1	-45.9	55.3*	-5.1	23.8	-111.9	2.0	·
Cn1c(C(=O)N2CCN(c3nc4ccccc4s3)CC2)cc2sccc21	9.8	-11.8	2.3	1.0	-1.1	·	·
COc1ccc(-c2ccc(C#N)c(OC(=O)c3c(Cl)cccc3Cl)n2)cc1	12.1	63.7*	-7.6	4.4	1.9	27.9	·
Cc1cc2c(c(/C=C/C(=O)c3ccccc3)c1)OC1(C=C2)Oc2ccccc2C(=O)N1C (centres undefined)	18.8	91.2*	32.4	1.2	28.4	83.5*	47.6*
CCCNC(=O)C1(C)CCCN(C(=O)c2cc(F)ccc2C)C1 (centres undefined)	·	·	·	-0.2	·	·	·
O=C(NC(=S)NCc1ccc(Cl)cc1Cl)c1ccco1	41.9	5.4	16.1	-0.8	6.9	·	·
O=C(COc1ccc([N+](=O)[O-])cc1)NNC(=O)C1COc2ccccc2O1 (centres undefined)	·	·	·	-2.3	·	·	·
CCc1cccc2sc(N(CCCN3CCOCC3)C(=O)CS(=O)(=O)c3ccccc3)nc12	30.3	17.7	21.2	-0.3	21.0	·	·
CC1=CC(C)(C)Nc2ccc(OC(=O)c3ccco3)cc21	30.3	72.1*	22.9	1.0	14.1	22.1	·
CCCCCCCCN1C(=O)[C@H](CC(=O)NCc2ccc(C)o2)C[C@@]2(C(=O)OCC)CCC=C12	·	·	·	-3.5	·	·	·
CN1C(=O)[C@H]2[C@@H](c3ccc(C(F)(F)F)cc3)N[C@]3(CCCN(Cc4ccc(Br)cc4)C3=O)[C@H]2C1=O	·	·	·	-1.0	·	·	·
O=c1cnc2ccccc2n1Cc1ccc(Br)cc1	23.7	29.9	24.2	1.7	30.3	·	·
Cc1cccc(NC(=O)CSc2nc(C)c(CC(=O)c3ccc(Br)cc3)c(C)c2C#N)c1C	6.2	100.2*	6.4	-1.9	8.4	5.5	·
Cc1[nH]c(=O)[nH]c(=O)c1CSc1nnc(CCCCCNC(=O)OC(C)(C)C)o1	5.0	-5.5	4.2	0.8	-2.4	·	·
O=C(NC1CCCC1)C(c1ccccc1)n1c(CSCCOc2ccccc2)nc2ccccc21 (centres undefined)	·	·	·	2.6	·	·	·
Cc1cccc(OCCOC(=O)c2c(-c3ccccc3)noc2C)c1	-8.4	54.7*	-10.9	-1.4	8.5	38.0	·
CC(C)CN(C#N)c1nc(N2CCOCC2)nc(N2CCOCC2)n1	16.7	50.7*	8.4	-1.2	21.8	38.4	69.7*
Cc1cccc(C)c1NC(=O)COC(=O)c1cccc2c1C(=O)c1ccccc1C2=O	-1.5	58.6*	18.5	3.4	21.6	34.8	77.5*
Cc1cccc(COCC(Cc2ccccc2)N2CCN(C(=O)c3ccc(C(F)(F)F)cc3)CCC2=O)c1 (centres undefined)	28.6	57.4*	28.1	0.1	17.6	8.8	·
COc1ccccc1-c1csc(C(C)(O)c2cccc(F)c2)n1 (centres undefined)	·	·	·	1.1	·	·	·
C/C=C/c1cccc(-c2nc(C(=O)NC3CCC3)cc3c2[C@H](CCO)N(S(=O)C(C)(C)C)C3)c1 (some centres undefined)	·	·	·	-0.3	·	·	·
CCN(c1ccccc1)S(=O)(=O)c1ccc(Cl)c(NC(=O)CN2CCCCCC2)c1	7.5	68.8*	-9.5	3.9	-11.6	22.8	·
COc1ccc(-c2sc3ccccc3c2-c2ccc(OCCN3CCCCC3)cc2)cc1	18.1	88.1*	-55.1	-0.6	-1.9	20.4	·
SMILES	tim23-1 inh	Mdm2 MdmX PPI	tim10-1 inh	MPTP block	TIM10 inh	Mdm2-MdmX conf	Full FLuc ctr
CCC(c1nnnn1-c1ccc2c(c1)OCCO2)N1CCN(c2ccccn2)CC1 (centres undefined)	·	·	·	0.1	·	·	·
COc1cc(Cl)ccc1OC1(C)CCN(Cc2c(F)cccc2F)C1 (centres undefined)	·	·	·	-1.4	·	·	·
COc1ccc(CNCCC(c2ccc(OC)cc2)c2ccccc2OC)cc1 (centres undefined)	21.8	19.5	34.3	2.1	5.1	·	·
COc1ccccc1N(C(=O)CCl)c1cn(C(C)=O)c2ccccc12	36.1	96.1*	30.8	1.4	35.3	100.1*	52.4*
O=C(CCCOc1ccc(Cl)cc1Cl)N/N=C/c1ccccc1	21.4	18.2	6.0	3.4	5.0	·	·
CCOC(=O)CCCCCC(=O)Nc1ccc2c(c1)C(=O)N([C@@H](C)CO)C[C@H](C)[C@H](CN(C)C(=O)c1ccccc1)OCCCC[C@H](C)O2	·	·	·	-0.6	·	·	·
CCN(CC)S(=O)(=O)c1ccc(Cl)c(NC(=S)NC(=O)C2CCCC2)c1	35.9	50.3*	11.7	8.2	19.1	15.2	·
CCc1nc2c(OCC(=O)c3ccc(Cl)cc3Cl)cccn2c1N(C=O)Cc1ccccc1	·	·	·	1.2	·	·	·
CN(C)/C=C/C(=O)c1ccc2noc(-c3ccccc3)c2c1	24.6	50.9*	32.2	-0.4	19.5	34.1	·
COc1ccc(/C=C(\C#N)c2nc3ccc(C)cc3[nH]2)cc1Oc1ccc(C(F)(F)F)cc1[N+](=O)[O-]	-18.6	83.2*	19.8	43.4	-24.6	11.8	·
O=C1[C@@H]2Cc3c([nH]c4ccccc34)C(c3ccccc3)N2C(=O)CN1C1CCN(Cc2ccccc2)CC1 (some centres undefined)	18.8	63.5*	18.7	-0.6	-7.4	37.8	92.5*
C=CC(COCc1ccccc1)N(C(=O)OC(C)(C)C)S(=O)(=O)c1ccccc1Br (centres undefined)	7.7	-25.7	7.8	4.5	-12.8	·	·
O=C(CC1C[C@H](C(=O)N2CCCCC2)[C@@]2(CCc3ccccc3)c3[nH]c4ccccc4c3CCN2C1=O)NCCC1=CCCCC1 (some centres undefined)	-11.6	79.2*	-11.5	2.1	1.2	22.6	·
CC(C)n1cnc2c(Nc3cccc(F)c3)nc(NCCO)nc21	29.5	61.6*	21.9	0.4	19.7	58.1*	82.0*
CC(Nc1nc(-c2ccc(Cl)cc2)cs1)c1nc2cc(Cl)c(N3CCCCC3)cc2n1CCOCCO (centres undefined)	32.3	51.1*	25.4	0.2	14.5	1.6	·
Cc1ncc(CO)c2c1Oc1nc(-c3ccccc3)nc(SCC(=O)N3CCCCC3)c1C2	22.2	62.5*	27.9	-1.2	-4.2	38.2	53.4*
O=S(=O)(NCc1ccc(F)cc1)c1ccc(-c2cnc(C3CC3)o2)cc1	42.9	31.7	29.2	-2.2	8.6	·	·
COc1cc(Cl)c(C)cc1NCC(=O)Nc1cccc(S(=O)(=O)N2CCCC2)c1	18.5	51.4*	12.8	1.4	8.6	13.6	·
Cc1cc2cc3c(cc2nc1SCC(=O)N1CCCC1)OCCO3	26.3	-11.1	17.9	-0.7	20.1	·	·
CC1CCCC(NC(=O)CSc2nnc(-c3cccnc3)o2)C1C (centres undefined)	·	·	·	-3.0	·	·	·

Screening data from PubChem BioAssay.
